Assay results published in the supplement of paper PMC6555819.

Tests used:
Experiment in all cases: PBM binding z-score (relative to random genomic background probes); higher = stronger binding; sequences stand for … in GC…GCGATTGACAGCGTAGAATGAAGG
[1] = tested on: FXR:RXRa (NR concentration 270 nM, RXRa partner concentration 90 nM)
In short: (§1)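 Regression normalization was applied to scanned fluorescence from custom Agilent 4×180K protein-binding microarrays. Before scanning, arrays were incubated 1 h with ligand-free nuclear receptor dimers, and binding was detected with antibodies against each partner (one per run). Binding z-scores use the random background probes as reference.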

[2] = tested on: LXRa:RXRa (NR concentration 270 nM, RXRa partner concentration 90 nM)
In short: as §1

[3] = tested on: LXRa homodimer (NR concentration 270 nM)
In short: as §1

[4] = tested on: LXRb:RXRa (NR concentration 270 nM, RXRa partner concentration 90 nM)
In short: as §1

[5] = tested on: LXRb homodimer (NR concentration 270 nM)
In short: as §1

[6] = tested on: PPARa:RXRa (NR concentration 270 nM, RXRa partner concentration 90 nM)
In short: as §1

[7] = tested on: PPARg:RXRa (NR concentration 180 nM, RXRa partner concentration 90 nM)
In short: as §1

[8] = tested on: PPARg:RXRa 270nM:90nM, anti-RXR (NR concentration 270 nM, RXRa partner concentration 90 nM)
In short: as §1

[9] = tested on: PPARg:RXRa 30nM:10nM, anti-RXR (NR concentration 30 nM, RXRa partner concentration 10 nM)
In short: as §1

[10] = tested on: PPARg:RXRa 90nM:30nM, anti-RXR (NR concentration 90 nM, RXRa partner concentration 30 nM)
In short: as §1

[11] = tested on: PPARg:RXRa DBDmut IVT, anti-RXR (DBD mutation: RXRa K156A/R161A, NR concentration 270 nM, RXRa partner concentration 90 nM)
In short: as §1

[12] = tested on: PPARg:RXRa IVT, anti-PPARg (NR concentration 270 nM, RXRa partner concentration 90 nM)
In short: as §1

[13] = tested on: PPARg DBDmut IVT, anti-PPARg (DBD mutation: PPARg1 K132A/R137A, NR concentration 270 nM)
In short: as §1

[14] = tested on: PPARg homodimer (NR concentration 180 nM)
In short: as §1

[15] = tested on: PXR:RXRa (NR concentration 270 nM, RXRa partner concentration 90 nM)
In short: as §1

[16] = tested on: PXR homodimer (NR concentration 270 nM)
In short: as §1

[17] = tested on: RARa:RXR (NR concentration 270 nM, RXRa partner concentration 90 nM)
In short: as §1

[18] = tested on: RARa homodimer (NR concentration 270 nM)
In short: as §1

[19] = tested on: RARb:RXRa (NR concentration 270 nM, RXRa partner concentration 90 nM)
In short: as §1

Sequence | PBM binding z-score [1] | PBM binding z-score [2] | PBM binding z-score [3] | PBM binding z-score [4] | PBM binding z-score [5] | PBM binding z-score [6] | PBM binding z-score [7] | PBM binding z-score [8] | PBM binding z-score [9] | PBM binding z-score [10] | PBM binding z-score [11] | PBM binding z-score [12] | PBM binding z-score [13] | PBM binding z-score [14] | PBM binding z-score [15] | PBM binding z-score [16] | PBM binding z-score [17] | PBM binding z-score [18] | PBM binding z-score [19]
CGGACTAGGTCACCAGGACAGTGAAGAGGTTGGA | 3.78 | 2.23 | -0.177 | 1.34 | -0.742 | 4.41 | 8.1 | 6.5 | 4.18 | 5.97 | 7.92 | 8.27 | 0.234 | 1.95 | 1.24 | -0.197 | 2.09 | -0.221 | 4.15
ATATGTAGGTTAGGGTCATGCAGAAAGTAGGGAA | 4.77 | 4.14 | 0.926 | 4.29 | 1.21 | 5.74 | 7.7 | 6.66 | 4.91 | 6.3 | 6.6 | 6.52 | 2.44 | 2.6 | 4.26 | 1.01 | 5.05 | 1.83 | 3.66
ATATGTAGGTTAGGGTCATTAAGAAAGTAGGGAA | 4.6 | 3.41 | 1.04 | 4.44 | 1.52 | 5.58 | 7.9 | 6.59 | 4.1 | 6.14 | 6.33 | 6.81 | 3.64 | 3.28 | 3.9 | 1.85 | 4.79 | 1.97 | 3.32
CGAACTAGTTCACCAGGACAGTGAAGAGGTTGGA | 0.244 | 0.23 | -0.131 | -0.137 | -0.531 | 0.836 | 0.543 | 0.354 | -0.289 | -0.0706 | 1.56 | 1.11 | 0.126 | -0.235 | 0.423 | 0.241 | 0.0691 | -0.106 | 1.7
CGAACTAGGTGAAAGGACAGTGAAAGGCGACGTA | -0.276 | -0.418 | -0.4 | -0.115 | -0.863 | 4.46 | 8.84 | 7.7 | 6.77 | 8.31 | 7.36 | 7.28 | 1.83 | 1.93 | -0.398 | -0.114 | -0.0573 | -0.695 | 1.54
CGAACTAGGTCACAGGACAGTGAAAGGCGACGTA | 4.05 | 2.67 | -0.102 | 1.78 | -0.469 | 5.21 | 8.8 | 7.37 | 4.65 | 7.31 | 8.61 | 8.91 | 3.67 | 2.35 | 1.38 | -0.238 | 2.22 | 0.616 | 4.11
ATATGTAGGTTTGGGTCATTCAGAAAGTAGGGAA | 1.74 | 1.71 | 0.946 | 2.49 | 1.68 | 3.1 | 2.34 | 2.64 | 1.4 | 2.29 | 2.79 | 3.08 | 1.3 | 2.99 | 2.17 | 1.25 | 2.47 | 2.33 | 2.07
